# Laboratory results from PubChem BioAssay (NCI).
# This is part of a sample that, as a whole, favours compounds with a hit. Of some 79,000 tested, about 15% had one in any assay. Unmarked numbers belong to inactive results. The source made the active and inactive calls. Cut-off read from the data, not from the text of the source: active = growth inhibition above about 70%; inactive = the rest.
# Assays:
# [1] = NCI Yeast Anticancer Drug Screen. Data for the rad52 strain (AID 147);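 note: 0% = growth of vehicle-treated control cultures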; conditions: S. cerevisiae rad52 mutant growth inhibition, stronger effect = higher value
# How it was run: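 Vehicle-treated cultures served as the reference for growth inhibition of compound-exposed yeast bearing a DNA repair mutation.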
# [2] = NCI Yeast Anticancer Drug Screen. Data for the wt1 strain (AID 149);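 note: 0% = growth of vehicle-treated wt1 cultures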; conditions: S. cerevisiae wt1 strain (SPY 50644) growth inhibition, stronger effect = higher value
# How it was run: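 Using yeast strain wt1, compound-induced growth inhibition was determined against vehicle-treated cultures.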
# [3] = NCI Yeast Anticancer Drug Screen. Data for the rad50EPP+ strain (AID 151);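 note: 0% = growth of vehicle-treated control cultures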; conditions: S. cerevisiae rad50 mutant strain, stronger effect = higher value
# How it was run: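 In this screen, rad50EPP+ yeast were exposed to compounds. Growth inhibition was scored against vehicle-treated controls.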
# [4] = NCI Yeast Anticancer Drug Screen. Data for the mgt1 strain (AID 153); conditions: S. cerevisiae mgt1 mutant growth inhibition, stronger effect = higher value
# How it was run: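 mgt1 strain exposed; growth vs vehicle control recorded as inhibition.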
# [5] = NCI Yeast Anticancer Drug Screen. Data for the rad50 strain (AID 155);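 note: 0% = growth of vehicle-only cultures of the same strain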; conditions: S. cerevisiae rad50 strain growth inhibition, stronger effect = higher value
# How it was run: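 Relative growth inhibition (compound vs vehicle) was measured in yeast with a defined repair-gene alteration.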
# [6] = NCI Yeast Anticancer Drug Screen. Data for the mec2-1 strain (AID 157); conditions: S. cerevisiae mec2-1 strain, stronger effect = higher value
# How it was run: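 Vehicle-treated cultures served as reference for growth inhibition of compound-exposed mec2-1 yeast.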
# [7] = NCI Yeast Anticancer Drug Screen. Data for the rad14 strain (AID 159);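 note: 0% = growth of vehicle-treated control cultures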; conditions: S. cerevisiae rad14 strain growth inhibition, stronger effect = higher value
# How it was run: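 Screen for anticancer potential: a yeast strain altered in DNA damage repair is grown with compound, and reduced growth is quantified against vehicle controls.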
# [8] = NCI Yeast Anticancer Drug Screen. Data for the sgs1 mgt1 strain (AID 161);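 note: 0% = growth of cultures given vehicle only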; conditions: S. cerevisiae sgs1 mgt1 strain, stronger effect = higher value
# How it was run: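 Mutant yeast exposed to compound; growth scored against vehicle-only wells.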
# [9] = NCI Yeast Anticancer Drug Screen. Data for the CLN2oe strain (AID 163);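 note: 0% = growth of vehicle-only control cultures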; conditions: S. cerevisiae CLN2oe strain, stronger effect = higher value
# How it was run: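 Inhibition relative to vehicle-treated yeast is reported. Cells: strain with genetic alteration in cell-cycle control, grown with compound.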
# [10] = NCI Yeast Anticancer Drug Screen. Data for the cln2 rad14 strain (AID 165);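 note: 0% = growth equal to vehicle treated cultures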; conditions: S. cerevisiae cln2 rad14 strain, stronger effect = higher value
# How it was run: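 Each compound was tested on cln2 rad14 yeast. Inhibition of growth was calculated against vehicle-exposed controls.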
# [11] = NCI Yeast Anticancer Drug Screen. Data for the bub3 strain (AID 167); conditions: S. cerevisiae bub3 mutant strain, stronger effect = higher value
# How it was run: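 Screening used yeast with an engineered genetic alteration affecting cell cycle control. Compound-exposed cultures were compared with vehicle cultures, and reduced growth was taken as inhibition.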
# [12] = NCI Yeast Anticancer Drug Screen. Data for the wt2 strain (AID 169);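 note: 0% = growth of vehicle-treated yeast cultures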; conditions: S. cerevisiae wt2 strain growth inhibition, stronger effect = higher value
# How it was run: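 Inhibition of yeast growth was determined after compound treatment, normalised to controls receiving only vehicle.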
# [13] = NCI Yeast Anticancer Drug Screen. Data for the mlh1 strain (AID 171);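 note: 0% = growth of vehicle-treated control cultures of the same strain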; conditions: S. cerevisiae mlh1 strain growth inhibition, stronger effect = higher value
# How it was run: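 Vehicle-normalised growth inhibition of a repair- or checkpoint-altered yeast strain following compound treatment.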
# [14] = NCI Yeast Anticancer Drug Screen. Data for the sgs1 strain (AID 173);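 note: 0% = growth of vehicle-only control cultures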; conditions: S. cerevisiae sgs1 mutant, stronger effect = higher value
# How it was run: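 Screen format: yeast with repair or checkpoint alterations, compound exposure, growth read relative to vehicle.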
# [15] = NCI Yeast Anticancer Drug Screen. Data for the mlh1 rad18 strain (AID 175); conditions: S. cerevisiae mlh1 rad18 strain growth inhibition, stronger effect = higher value
# How it was run: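 Vehicle-treated cultures served as the reference for growth inhibition in a yeast strain carrying DNA damage repair alterations exposed to each compound.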
# [16] = NCI Yeast Anticancer Drug Screen. Data for the rad18 strain (AID 177); conditions: S. cerevisiae rad18 mutant growth inhibition, stronger effect = higher value
# How it was run: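 Test articles were incubated with altered yeast defective in DNA damage repair. Results are given as inhibition of growth versus vehicle.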
# [17] = at 5.0 µM (retest, dose inferred, filed as 0.5)
# [18] = at 50.0 µM (retest, dose inferred, filed as 5.0)
compound,measurement,setting,value
N#CCCC1C(C#N)C2(Cl)CC1(Cl)C(Cl)=C2Cl (stereo unspecified),growth inhibition,[1]; at 1.2 µM,-15%
same,growth inhibition,[1]; at 3.7 µM,-6%
same,growth inhibition,[1]; at 11.0 µM,-2%
same,growth inhibition,[1]; at 33.0 µM,81% (active)
same,growth inhibition,[1]; at 100.0 µM,98% (active)
same,growth inhibition,[2]; at 1.2 µM,-1%
same,growth inhibition,[2]; at 3.7 µM,8%
same,growth inhibition,[2]; at 11.0 µM,1%
same,growth inhibition,[2]; at 33.0 µM,61%
same,growth inhibition,[2]; at 100.0 µM,98% (active)
same,growth inhibition,[3]; at 1.2 µM,-4%
same,growth inhibition,[3]; at 3.7 µM,-20%
same,growth inhibition,[3]; at 11.0 µM,-22%
same,growth inhibition,[3]; at 33.0 µM,4%
same,growth inhibition,[3]; at 100.0 µM,84% (active)
same,growth inhibition,[4]; at 1.2 µM,-38%
same,growth inhibition,[4]; at 3.7 µM,-46%
same,growth inhibition,[4]; at 11.0 µM,-38%
same,growth inhibition,[4]; at 33.0 µM,6%
same,growth inhibition,[4]; at 100.0 µM,98% (active)
same,growth inhibition,[5]; at 1.2 µM,-10%
same,growth inhibition,[5]; at 3.7 µM,7%
same,growth inhibition,[5]; [17],-23%
same,growth inhibition,[5]; at 11.0 µM,1%
same,growth inhibition,[5]; at 33.0 µM,84% (active)
same,growth inhibition,[5]; [18],89% (active)
same,growth inhibition,[5]; at 50.0 µM,89.9% (active)
same,growth inhibition,[5]; at 100.0 µM,97% (active)
same,growth inhibition,[6]; at 1.2 µM,-29%
same,growth inhibition,[6]; at 3.7 µM,-8%
same,growth inhibition,[6]; [17],-16%
same,growth inhibition,[6]; at 11.0 µM,-7%
same,growth inhibition,[6]; at 33.0 µM,45%
same,growth inhibition,[6]; [18],82% (active)
same,growth inhibition,[6]; at 50.0 µM,92% (active)
same,growth inhibition,[6]; at 100.0 µM,98% (active)
same,growth inhibition,[7]; at 1.2 µM,-44%
same,growth inhibition,[7]; at 3.7 µM,-36%
same,growth inhibition,[7]; at 11.0 µM,-20%
same,growth inhibition,[7]; at 33.0 µM,77% (active)
same,growth inhibition,[7]; at 100.0 µM,98% (active)
same,growth inhibition,[8]; [17],-18%
same,growth inhibition,[8]; [18],4%
same,growth inhibition,[8]; at 50.0 µM,91.5% (active)
same,growth inhibition,[9]; at 1.2 µM,-28%
same,growth inhibition,[9]; at 3.7 µM,-9%
same,growth inhibition,[9]; at 11.0 µM,-6%
same,growth inhibition,[9]; at 33.0 µM,38%
same,growth inhibition,[9]; at 100.0 µM,96% (active)
same,growth inhibition,[10]; [17],17%
same,growth inhibition,[10]; [18],75% (active)
same,growth inhibition,[10]; at 50.0 µM,87.8% (active)
same,growth inhibition,[11]; at 1.2 µM,-1%
same,growth inhibition,[11]; at 3.7 µM,-6%
same,growth inhibition,[11]; [17],-8%
same,growth inhibition,[11]; at 11.0 µM,-15%
same,growth inhibition,[11]; at 33.0 µM,58%
same,growth inhibition,[11]; [18],73% (active)
same,growth inhibition,[11]; at 50.0 µM,89.2% (active)
same,growth inhibition,[11]; at 100.0 µM,96% (active)
same,growth inhibition,[12]; at 1.2 µM,5%
same,growth inhibition,[12]; at 3.7 µM,5%
same,growth inhibition,[12]; at 11.0 µM,0%
same,growth inhibition,[12]; at 33.0 µM,31%
same,growth inhibition,[12]; at 100.0 µM,98% (active)
same,growth inhibition,[13]; at 1.2 µM,-42%
same,growth inhibition,[13]; at 3.7 µM,-37%
same,growth inhibition,[13]; at 11.0 µM,-22%
same,growth inhibition,[13]; at 33.0 µM,16%
same,growth inhibition,[13]; at 100.0 µM,97% (active)
same,growth inhibition,[14]; at 1.2 µM,22%
same,growth inhibition,[14]; at 3.7 µM,18%
same,growth inhibition,[14]; at 11.0 µM,20%
same,growth inhibition,[14]; at 33.0 µM,64%
same,growth inhibition,[14]; at 100.0 µM,99% (active)
same,growth inhibition,[15]; [17],-3%
same,growth inhibition,[15]; [18],85% (active)
same,growth inhibition,[15]; at 50.0 µM,86.8% (active)
same,growth inhibition,[16]; at 1.2 µM,-4%
same,growth inhibition,[16]; at 3.7 µM,-9%
same,growth inhibition,[16]; at 11.0 µM,1%
same,growth inhibition,[16]; at 33.0 µM,83% (active)
same,growth inhibition,[16]; at 100.0 µM,98% (active)
C=CC(C)(C)N1C(=O)C(C(C)=O)=C(O)C1Cc1c[nH]c2ccccc12 (stereo unspecified),growth inhibition,[1]; at 1.2 µM,-1%
same,growth inhibition,[1]; at 3.7 µM,-4%
same,growth inhibition,[1]; at 11.0 µM,-2%
same,growth inhibition,[1]; at 33.0 µM,19%
same,growth inhibition,[1]; at 100.0 µM,87% (active)
same,growth inhibition,[2]; at 1.2 µM,1%
same,growth inhibition,[2]; at 3.7 µM,5%
same,growth inhibition,[2]; at 11.0 µM,3%
same,growth inhibition,[2]; at 33.0 µM,20%
same,growth inhibition,[2]; at 100.0 µM,71% (active)
same,growth inhibition,[3]; at 1.2 µM,-1%
same,growth inhibition,[3]; at 3.7 µM,1%
same,growth inhibition,[3]; at 11.0 µM,-4%
same,growth inhibition,[3]; at 33.0 µM,-9%
same,growth inhibition,[3]; at 100.0 µM,-15%
same,growth inhibition,[4]; at 1.2 µM,-2%
same,growth inhibition,[4]; at 3.7 µM,-4%
same,growth inhibition,[4]; at 11.0 µM,-1%
same,growth inhibition,[4]; at 33.0 µM,16%
same,growth inhibition,[4]; at 100.0 µM,95% (active)
same,growth inhibition,[5]; at 1.2 µM,-2%
same,growth inhibition,[5]; at 3.7 µM,-2%
same,growth inhibition,[5]; [17],0%
same,growth inhibition,[5]; at 11.0 µM,-2%
same,growth inhibition,[5]; at 33.0 µM,10%
same,growth inhibition,[5]; [18],48%
same,growth inhibition,[5]; at 50.0 µM,28.6%
same,growth inhibition,[5]; at 100.0 µM,78% (active)
same,growth inhibition,[6]; at 1.2 µM,0%
same,growth inhibition,[6]; at 3.7 µM,1%
same,growth inhibition,[6]; [17],-18%
same,growth inhibition,[6]; at 11.0 µM,7%
same,growth inhibition,[6]; at 33.0 µM,21%
same,growth inhibition,[6]; [18],-8%
same,growth inhibition,[6]; at 50.0 µM,58.7%
same,growth inhibition,[6]; at 100.0 µM,88% (active)
same,growth inhibition,[7]; at 1.2 µM,-3%
same,growth inhibition,[7]; at 3.7 µM,-3%
same,growth inhibition,[7]; at 11.0 µM,-1%
same,growth inhibition,[7]; at 33.0 µM,21%
same,growth inhibition,[7]; at 100.0 µM,95% (active)
same,growth inhibition,[8]; [17],18%
same,growth inhibition,[8]; [18],73% (active)
same,growth inhibition,[8]; at 50.0 µM,52.8%
same,growth inhibition,[9]; at 1.2 µM,-5%
same,growth inhibition,[9]; at 3.7 µM,-12%
same,growth inhibition,[9]; at 11.0 µM,-9%
same,growth inhibition,[9]; at 33.0 µM,16%
same,growth inhibition,[9]; at 100.0 µM,83% (active)
same,growth inhibition,[10]; [17],-4%
same,growth inhibition,[10]; [18],21%
same,growth inhibition,[10]; at 50.0 µM,32.8%
same,growth inhibition,[11]; at 1.2 µM,-3%
same,growth inhibition,[11]; at 3.7 µM,-2%
same,growth inhibition,[11]; [17],-11%
same,growth inhibition,[11]; at 11.0 µM,0%
same,growth inhibition,[11]; at 33.0 µM,15%
same,growth inhibition,[11]; [18],55%
same,growth inhibition,[11]; at 50.0 µM,46.8%
same,growth inhibition,[11]; at 100.0 µM,84% (active)
same,growth inhibition,[12]; at 1.2 µM,-1%
same,growth inhibition,[12]; at 3.7 µM,-1%
same,growth inhibition,[12]; at 11.0 µM,-1%
same,growth inhibition,[12]; at 33.0 µM,16%
same,growth inhibition,[12]; at 100.0 µM,92% (active)
same,growth inhibition,[13]; at 1.2 µM,-6%
same,growth inhibition,[13]; at 3.7 µM,0%
same,growth inhibition,[13]; at 11.0 µM,0%
same,growth inhibition,[13]; at 33.0 µM,14%
same,growth inhibition,[13]; at 100.0 µM,66%
same,growth inhibition,[14]; at 1.2 µM,0%
same,growth inhibition,[14]; at 3.7 µM,0%
same,growth inhibition,[14]; at 11.0 µM,2%
same,growth inhibition,[14]; at 33.0 µM,17%
same,growth inhibition,[14]; at 100.0 µM,90% (active)
same,growth inhibition,[15]; [17],55%
same,growth inhibition,[15]; [18],86% (active)
same,growth inhibition,[15]; at 50.0 µM,68.5%
same,growth inhibition,[16]; at 1.2 µM,0%
same,growth inhibition,[16]; at 3.7 µM,-3%
same,growth inhibition,[16]; at 11.0 µM,-1%
same,growth inhibition,[16]; at 33.0 µM,9%
same,growth inhibition,[16]; at 100.0 µM,66%
